Results from PubChem BioAssay (NCATS).
Records with an inconclusive call do not appear. A call without a number means that no potency is given here. Activity calls are given as the source filed them. Calls come from the whole dose curve; as a rule, active = well fitted curve in the direction sought with a large enough effect; inconclusive = small, poorly fitted or top-dose-only effect, or another doubt; inactive = no such curve, though single readings can be large; an effect the other way counts as inactive or inconclusive.

Key:
[1] = molecular target: Aldehyde dehydrogenase, mitochondrial (Homo sapiens) (UniProt P05091); test: qHTS for Inhibitors of the Aldehyde Dehydrogenase Family (ALDH2) Primary screen (AID 2061308); note: nearly all actives have a fitted effect of over 55% in size
[2] = molecular target: Retinaldehyde dehydrogenase 3 (Homo sapiens) (UniProt P47895); test: qHTS for Inhibitors of the Aldehyde Dehydrogenase Family (ALDH1A3) Primary screen (AID 2061315)

SMILES | Potency [1] | Potency [2]
COc1ccc(C(=O)Nc2ccc(-c3nc4ccccc4[nH]3)cc2)cc1OC | inactive | inactive
O=C(Cc1ccc(Cl)c(Cl)c1)Nc1ccc([S+](=O)([O-])Nc2ncn[nH]2)cc1 | inactive | inactive
Cc1ccc(NC(=O)CN2C(=O)N/C(=C\c3cccn3-c3ccc([S+](N)(=O)[O-])cc3)C2=O)cc1 | inactive | inactive
CC(Nc1ccc([S+](=O)([O-])Nc2nccs2)cc1)c1ccccc1 (stereo unspecified) | inactive | inactive
Cc1ccc(OCCn2c(CCNC(=O)/C=C/c3ccccc3Cl)nc3ccccc32)cc1 | inactive | inactive
O=c1c2ccccc2nc2sc(Nc3cccc(Br)c3)nn12 | inactive | inactive
CN(C)c1cccc(-c2cc(N3CCC(C(N)=O)CC3)ncn2)c1 | inactive | inactive
CCC(=O)NC(c1ccco1)c1cc([N+](=O)[O-])c2cccnc2c1O (stereo unspecified) | inactive | inactive
Cn1c2ccsc2c2cnn(Cc3ccccc3F)c(=O)c21 | inactive | inactive
COc1cc(O)c(C(CC(=O)N2CCOCC2)c2ccc3c(c2)OCO3)c(OC)c1 (stereo unspecified) | inactive | inactive
Cc1cc2c(s1)c1cnn(Cc3ccc(C(F)(F)F)cc3)c(=O)c1n2C | inactive | inactive
Cn1c2cc(S(C)(=O)=O)sc2c2cnn(Cc3ccccc3F)c(=O)c21 | inactive | inactive
Cc1ccccc1NS(=O)(=O)c1ccc2c(c1)CCC(=O)N2 | inactive | inactive
Cc1ccc(-c2cc(C(=O)Nc3ccc(-c4nn[nH]n4)cc3)c3ccccc3n2)cc1C | inactive | inactive
O=C(Nc1ccc(S(=O)(=O)Nc2nccs2)cc1)c1ccnc(-c2ccccc2)c1 | inactive | inactive
CC(C)c1ccccc1-c1nccc(NCc2ccc(-c3ccnc(C(F)(F)F)c3)cc2)n1 | inactive | inactive
CCNc1ncnc2ccc(-c3ccc4c(c3)OCO4)cc12 | inactive | inactive
COc1ccc(C2Nc3ccccc3C(=O)N2Cc2ccccc2)cc1COc1c(C)cccc1C (stereo unspecified) | inactive | inactive
O=C(NCCCc1cnc[nH]1)NCCCN(Cc1ccc(Cl)c(Cl)c1)c1ccc(Br)cn1 | inactive | inactive

SMILES | Potency [1] | Potency [2]
O=C(Nc1ccc(S(=O)(=O)Nc2nccs2)cc1)C1CCC2(CCC2)CC1 | inactive | inactive
COc1ccc(-c2nc3ccccc3s2)cc1OC | inactive | inactive
O=C(Cc1ccc(Cl)c(Cl)c1)Nc1ccc(S(=O)(=O)NCc2ccco2)cc1 | inactive | inactive
Cc1cncc(NC(=S)N2CCN(c3cccc(C(F)(F)F)c3)CC2)c1 | inactive | inactive
COc1ccc(S(=O)(=O)Nc2c(C)cc(C)cc2C)cc1 | inactive | inactive
C=CC(=O)Nc1cc(Nc2ncc(Cl)c(-c3c[nH]c4ccccc34)n2)c(OC)cc1N(C)CCN(C)C | inactive | inactive
CCOC(=O)c1cc2c([nH]1)CCCC2=O | inactive | inactive
COc1ccc(C2Nc3ccccc3C(=O)N2Cc2ccccc2)cc1Oc1ccc(NC(C)=O)cc1 (stereo unspecified) | inactive | inactive
CC(=O)Nc1ccc(CNc2ncnc3ccc(-c4c(C)noc4C)cc23)cc1 | inactive | inactive
c1ccc(CNc2nc(-c3cccs3)nc3ccccc23)cc1 | inactive | inactive
CCCn1c(-c2ccc(F)cc2)nc2c(NC3CCN(Cc4ccccc4)CC3)nc(C)nc21 | inactive | inactive
CC(C)(C)OC(=O)NCCOCCOCCOc1cccc(-n2ncc3c2CCCC3NC(=O)c2ccccn2)c1 (stereo unspecified) | inactive | inactive
O=C(O)c1ccc2c(c1)C(=O)N([C@H](Cc1ccc(-c3ccccc3)cc1)C(=O)O)C2=O | inactive | inactive
CC(C)c1cc(C(=O)N2CC[C@H](NC(=O)C3CC3)C2)n[nH]1 | inactive | inactive
O=C1Nc2ccccc2C1Cc1cc(Cl)c(O)c(Cl)c1 (stereo unspecified) | inactive | inactive
Cc1ccc(-c2cc(C(=O)Nc3ccccc3Cl)c3ccccc3n2)cc1C | inactive | inactive
CN1CCN(c2cc(-c3cc(O)c4ncccc4c3)ccn2)CC1 | inactive | inactive
Cc1cc2c(s1)c1c(n2C)C(=O)N(Cc2ccccc2F)C1 | inactive | inactive
Cc1ccc(-c2cc(C(=O)Nc3nc4ccccc4s3)c3ccccc3n2)cc1C | inactive | inactive
